# Assay outcomes: PubChem BioAssay, several laboratories
# MITF TRPM1 inh: MITF TRPM1 promoter inhibition in SK-MEL-5 cells | 330,000 tested, 0.83% active | inhibition, % at 12.5 µM | SK-MEL-5 TRPM1 promoter luciferase, 24 h;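 active = mean inhibition across replicates of 60% or more, whatever share of single replicates reaches that level; inconclusive = some that reach 60%, reason not given; inactive = mean inhibition across replicates below 60%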
# Shn3 3UTR inh: inhibitors of Schnurri-3 3'UTR reporter in osteoblasts. Clone20 osteoblast Shn3 3'UTR firefly luciferase, 24 h. inhibition, % at 12.5 µM. 360,000 tested, 0.52% active. AID 588674;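 active = mean inhibition of at least 75% with every replicate also reaching 75%; inconclusive = mean inhibition at least 75% but some replicate below; inactive = mean inhibition below 75%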;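 note: 0% = median of neutral control wells and 100% = pilot-screen positive control compound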
# Peg3 prom inh: inhibitors of Peg3 promoter. HeLa PEG-Prom luciferase reporter, luminescence, overnight. inhibition, % at 20 µM. 360,000 tested, 1.7% active;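 active = inhibition of at least 50% at 20 µM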
# HIF-2a inh: inhibitors of HIF-2a | 786-0 RCC cells HIF-2a reporter, luciferase luminescence, overnight | inhibition, % at 18.8 µM | 360,000 tested, 0.72% active | AID 624352;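 active = inhibition of the luminescence signal of 40% or more relative to plate controls, in a single-dose primary screen at 18.75 µM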
# KKLEB cytotox: counter-screen for CF NF-kB inhibitors: cytotoxicity | KKLEB CF airway cells viability, ATPlite luminescence, overnight; hits give low values; cells stimulated with P. aeruginosa culture filtrate | activity change (cytotoxicity), % at 5 µM | 360,000 tested, 0.36% active | AID 602141;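 active = corrected activity change at or below -50% at 5 µM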
# CF NFkB inh: blocks PAF-induced NF-kB reporter in cystic fibrosis cells. KKLEB NF-kB-GFP reporter, GFP fluorescence overnight. 360,000 tested, 0.86% active. AID 588850. inhibition, % at 5 µM;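 active = at least 50% inhibition at 5 µM, scaled per plate between neutral and stimulator controls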;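 note: PAF is a Pseudomonas aeruginosa culture filtrate used as stimulus; plate controls were PAF-stimulated DMSO wells for no effect and unstimulated DMSO wells for full effect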
# * hit, by the source's call; ? = inconclusive; nt = not tested or not shown. A selection: hits, their analogues and other compounds. The true share with any hit is near 2.8%.
SMILES,MITF TRPM1 inh,Shn3 3UTR inh,Peg3 prom inh,HIF-2a inh,KKLEB cytotox,CF NFkB inh
BrC(=C\c1ccccc1)/C=N/Nc1ccc2nncn2n1,1,-36,-44,-96,3,-5
Cc1cccc(Nc2nc(N3CCOCC3)nc(N3CCOCC3)n2)c1,-16,35,7,29,-14,51*
O=C(Nc1nc2ccccc2n1CCN1CCOCC1)c1cn(-c2ccccc2)nc1-c1ccccc1,36,72,84*,12,-19,3
CCSc1nc(-c2ccccc2)c2cc(Cl)ccc2n1,-1,8,14,16,5,18
C=CCn1c(SCC(=O)c2[nH]c(C)c(C(=O)OCC)c2C)nc2scc(-c3ccc(OC)cc3)c2c1=O,82*,42,54*,19,-37,32
O=C1c2ccccc2-c2nc3ccccc3nc21,-31,-89,-215,-258,16,-30
COc1cc(OC)cc(-n2nnnc2SCC(=O)N2CCCC2)c1,4,13,21,-10,1,-11
COc1ccc(-c2cc(C3CC3)nc(SCC(=O)c3cccs3)c2C#N)cc1,-3,29,23,20,-21,-7
O=C(Nc1cccc2ccccc12)c1ccc([N+](=O)[O-])o1,54,36,37,31,-24,83*
COc1ccccc1NC(=O)c1cnc(SCC(=O)NCC2CCCO2)n(C)c1=O (stereo not given),68*,-7,0,2,-3,-7
CCOC(=O)CCc1c(C)c2ccc(OCc3cc([N+](=O)[O-])ccc3OC)cc2oc1=O,9,0,0,18,-54*,3
CC(=O)N(C)c1ccc(N=C2C(=O)Nc3ccccc32)cc1,9,6,20,16,2,-5
C#CCn1c(=NC(=O)c2cc(-c3cccs3)nc3ccccc23)sc2cc(S(N)(=O)=O)ccc21,-16,2,30,30,-56*,37
C[C@H]1CN([C@@H](C)CO)S(=O)(=O)c2ccc(Br)cc2O[C@@H]1CN(C)Cc1cccc(F)c1,nt,14,56*,16,-2,-9
CC(=O)Nc1ccc(NC(=O)CCc2nc3sc4c(c3c(=O)[nH]2)CCCC4)cc1,5,-4,6,11,-8,13
CN(Cc1ccccc1)C1=CC(=[N+]2CCCCC2)CC(C)(C)C1,77*,85,18,14,-18,41
Cc1cc(C)cc(NC(=O)Nc2ccc3c(c2)N(C)C(=O)CS3)c1,-3,2,25,-49,1,24
COc1cc(/C=N/N=C(N)N)ccc1OCc1ccccc1Cl,-1,76,102*,-49,-4,-11
O=C(CCC(=O)c1ccc(F)cc1)OCc1nnc(-c2ccc([N+](=O)[O-])cc2)o1,nt,-6,3,4,4,2
O=c1c2ccc(F)cc2sn1-c1ccccc1,nt,-26,-95,-47,5,54*
O=C(CN(Cc1ccccc1F)C(=O)c1csnn1)NC1CCCCC1,-13,-10,4,57*,2,-9
COc1ccc(OC)c(/C=C/c2ccc3cccc(O)c3n2)c1,5,-3,83*,-95,5,-41
CC1CN(CC(=O)NCc2ccc(Cl)cc2)CC(C)O1 (stereo not given),3,-20,5,5,8,-11
Fc1ccc(NC(=S)NNc2ncc(C(F)(F)F)cc2Cl)c(F)c1,?,28,38,34,-8,40
O=C(NC(Nc1nc2ccc([N+](=O)[O-])cc2s1)(C(F)(F)F)C(F)(F)F)c1cccnc1,78*,83,12,12,-48,55*
SMILES,MITF TRPM1 inh,Shn3 3UTR inh,Peg3 prom inh,HIF-2a inh,KKLEB cytotox,CF NFkB inh
Oc1ccc(CN2CCc3ccccc3C2)c2cccnc12,71*,84*,94*,-13,-14,17
CCCCOCCCNC(=O)C[C@@H]1C[C@@]2(C(=O)OC)CCCCC=C2N(Cc2ccc(Cl)cc2Cl)C1=O,nt,nt,nt,-14,nt,nt
Cc1ccc(-n2nnnc2CNC(=O)c2ccc([N+](=O)[O-])o2)cc1C,62*,6,22,20,5,-22
CC(=O)NNc1cc(C)nc(N)n1,nt,-5,11,23,16,-19
O=C(CNc1cccc2ccccc12)N/N=C/c1ccc([N+](=O)[O-])o1,75*,15,0,-68,7,-19
CC(=O)N1CCOc2ccc(S(=O)(=O)N3CCC(C(=O)NCc4ccc(F)cc4)CC3)cc21,6,10,12,13,-3,-16
CCCN1CCc2c(sc(NC(=O)C3CCN(S(=O)(=O)c4cccs4)CC3)c2C(N)=O)C1,5,10,31,5,1,-4
Cc1ccc(O)c(N=Nc2nccs2)c1,20,93*,-6,-6,4,8
Cc1ccc(-n2c(C(C)C)nc3oc4ccccc4c(=O)c3c2=O)cc1,-48,-129,-280,-287,4,-15
Cc1ccc(-n2c(-c3ccccc3)c[n+]3c2CCc2ccccc2-3)c(C)c1,76*,?,42,1,-10,22
COc1ccccc1C(CNC(=O)C1CCN(C(=O)Nc2ccccc2)CC1)N1CCCC1 (stereo not given),-4,-23,-10,-1,-7,18
CCOC(=O)/C=C/C(=O)Nc1ccc(S(=O)(=O)N(C)c2ccccc2)cc1,6,74,59*,19,-30,15
O=[N+]([O-])c1ccc(-[n+]2nc(-c3ccccc3)nn2-c2ccccc2)cc1,7,22,42,15,-53*,42
CCOc1ccc(CCNC(=O)c2cn(C)c3ccc(S(=O)(=O)N4CCOCC4)cc3c2=O)cc1OCC,-4,-9,8,9,-9,12
CCOc1ccccc1-n1c(CN2CCN(C(=O)c3ccco3)CC2)nc2ccccc2c1=O,80*,2,104*,32,-9,27
O=C(NN=Cc1ccc2c(c1)OCO2)NN=Cc1ccc2c(c1)OCO2,-28,-37,-66,-134,8,-31
CC1CCc2nc(N)c(C#N)c(-c3cccnc3)c2C1 (stereo not given),4,21,31,13,-5,69*
Cc1ccc2c(c1)c1c3n2CCCNC3CCC1 (stereo not given),-11,-9,13,3,-12,10
O=C(O)C(Cc1c[nH]c2ccccc12)N1C(=O)C2C3c4ccccc4C(c4ccccc43)[C@@H]2C1=O (stereo not given in full),4,-17,8,1,12,0
